Results from PubChem BioAssay (Tox21).
Inconclusive results are not listed. The source made the active and inactive calls. The call rests on the fitted dose curve; in most records, active means well fitted activation curve with a large enough effect in the repeat runs; inconclusive means weak or mixed curves; inactive means flat fitted curve, though single readings scatter.

assay: A CellTox Green Cytotoxicity Assay to monitor cytotoxicity in HepG2 cells - 32 hour (AID 1224883); settings: CellTox Green fluorescence; series mostly up to 76.8 µM; cytotoxicity increase: at the top concentration; further: nearly all actives have a fitted effect of over 50% in size
Summary of the method: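 Nonlytic assay: viable cells exclude the dye, so fluorescence scales with cell death. HepG2 at 600 cells/well, compounds added after 5 h, signal read across 40 h.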
On the % scale 0 is the no-effect control and ±100 the full control effect.

SMILES	cytotoxicity increase
CCCC(=O)OCc1ccccc1	-2.45% (inactive)
CCCCCCCCC(=O)OCC(C)OC(=O)CCCCCCCC (centres undefined)	10.5% (inactive)
CC[C@H](NC(C)C)[C@H](O)c1ccc(O)c2[nH]c(=O)ccc12	-2.92% [at 35.3 µM] (inactive)
O=C(O)c1ccncc1	-3.73% (inactive)
CCCCCCCCOCCCN	-2.26% (inactive)
COc1cc(CNC(=O)CCCC/C=C/C(C)C)ccc1O	-0.147% (inactive)
C[C@H]1C[C@H]2[C@@H]3CCC4=CC(=O)C=C[C@]4(C)[C@@]3(F)[C@@H](O)C[C@]2(C)[C@@]1(O)C(=O)COP(=O)(O)O	-16.2% (inactive)
CC(C)(C)N	0.492% (inactive)
CNc1ccccc1	-0.3% (inactive)
C=Cc1ccc(C=C)cc1	-12.1% (inactive)
C/C=C1\[C@H]2C=C(C)C[C@]1(N)c1ccc(=O)[nH]c1C2	-8.56% [at 35.3 µM] (inactive)
O=C1OC(=O)C2CC=CCC12 (centres undefined)	-10.3% (inactive)
CC1(C)C(=O)NC(=O)N1CO	2.87% (inactive)
Nc1ccc(C(=O)Oc2ccccc2)c(O)c1	27.2% [at 35.3 µM] (inactive)
COC(=O)/C=C/C(C)=C\C=C\C(C)=C\C=C\C=C(C)\C=C\C=C(C)\C=C\C(=O)O	-0.554% (inactive)
O=c1[nH]nc(-c2ccc([N+](=O)[O-])o2)o1	-15.7% (inactive)
C/C(=C(\CCO)SS/C(CCO)=C(\C)N(C=O)Cc1cnc(C)nc1N)N(C=O)Cc1cnc(C)nc1N	-3.91% [at 35.3 µM] (inactive)
O=[N+]([O-])c1cccc(I)c1	1.76% (inactive)
CC(=O)Nc1ccccc1O	20.9% (inactive)
CC1(COc2ccc(CC3SC(=O)NC3=O)cc2)CCCCC1 (centres undefined)	25.5% [at 35.3 µM] (inactive)

SMILES	cytotoxicity increase
CC(=O)c1ccc(Cl)c(Cl)c1Cl	8.6% (inactive)
CC(=O)Oc1cccc2c1C(=O)c1c(OC(C)=O)cc(C(=O)O)cc1C2=O	-5.21% [at 35.3 µM] (inactive)
CC1=C(C)C(=O)C(C(CCCCCC(=O)O)c2ccccc2)=C(C)C1=O (centres undefined)	-12.7% [at 35.3 µM] (inactive)
CO[C@@H]1COCC[C@@H]1N[C@@H]1CC[C@@](C(=O)N2CCc3ncc(C(F)(F)F)cc3C2)(C(C)C)C1	1.38% (inactive)
O=C(NC1CCN(CCc2c[nH]c3ccccc23)CC1)c1ccccc1	14.4% [at 35.3 µM] (inactive)
N#CCCCC(C#N)CCC#N (centres undefined)	-8.55% (inactive)
C(/C=C/C=C/Nc1ccccc1)=Nc1ccccc1	-12.2% (inactive)
CCC(C)C1N=C(C)C(C)S1 (centres undefined)	-0.0945% (inactive)
Cc1cc(C)n(CO)n1	-9.41% (inactive)
CCOc1ccccc1O	-4.82% (inactive)
CCC1=C(C)CN(C(=O)NCCc2ccc(S(=O)(=O)NC(=O)NC3CCC(C)CC3)cc2)C1=O (centres undefined)	0.365% [at 35.3 µM] (inactive)
O=C1c2ccccc2C(=O)c2c1ccc(O)c2O	-1.41% [at 35.3 µM] (inactive)
CC(C)C/C=C(\C=O)c1ccccc1	-13.3% (inactive)
CC(C)=CCC[C@H](C)CCO	29.6% (inactive)
Cc1ccc(NC=O)c(C)c1	-13.4% (inactive)
NC(=O)c1cc[n+](CC2=C(C(=O)[O-])N3C(=O)[C@@H](NC(=O)Cc4cccs4)[C@H]3SC2)cc1	3.07% [at 35.3 µM] (inactive)
[O-][n+]1ccc(Cl)cc1	-17.6% (inactive)
COc1ccc(/C=C/S(=O)(=O)NC(=O)c2ccc(C)cc2Cl)cc1	1.83% (inactive)
CCC(C(=O)O)c1ccc(N2Cc3ccccc3C2=O)cc1 (centres undefined)	-1.5% [at 35.3 µM] (inactive)
